Experimental findings from PubChem BioAssay AID1159554 (Broad Institute, 2015) are described below.

The structures appear in SMILES notation. The whole screen tested about 94,000 compounds, of which about 2,100 (2.2%) were called active. Rule as the data show it: active = activity change below about -80%; inconclusive = no clear call, values can overlap the other calls; inactive = above that. Only a selection was taken, and actives are over-represented in it overall.

The nature of the test: Dd2 malaria parasite growth inhibition – SYBR Green fluorescence, single dose replicates, primary screen (AID 1159554). The note with it: P. falciparum Dd2 growth, 72 h, at 10 µM, stronger effect = lower value.
`C/C=C/c1cnc2c(c1)C(=O)N([C@H](C)CO)C[C@@H](C)[C@H](CN(C)Cc1cccc(C(=O)O)c1)O2`: the activity change is 27.8% (inactive).
Then `C/C=C/c1ccc2c(c1)[C@H]1[C@H](CCN1S(=O)(=O)c1cn(C)cn1)[C@H](CO)N2`, with -1.2% (inactive); and `COc1ccc2c3c([nH]c2c1)[C@H](CO)N(C(=O)Nc1ccc(F)cc1)CC31CCN(CC2CCOCC2)CC1`, with -81.3% (active); and `COc1ccc(S(=O)(=O)N(C)C[C@@H]2OCc3ccccc3-c3ccccc3C(=O)N([C@@H](C)CO)C[C@@H]2C)cc1`, with -71.4% (inactive).
As for `COc1ccc2c3c([nH]c2c1)[C@H](CO)N(Cc1cccc(F)c1)CC31CCN(Cc2ccccn2)CC1`, the activity change is -92.5% (active).
To `CCCNC(=O)N1CC2(CN(C(=O)C3CCCCC3)C2)c2c([nH]c3cc(OC)ccc23)[C@@H]1CO` belongs -5.82% (inactive); to `COc1ccc2c3c([nH]c2c1)[C@@H](CO)N(Cc1ccc2c(c1)OCO2)CC31CN(C(=O)Nc2c(C)noc2C)C1`, -13.6% (inactive); to `COCC(=O)Nc1ccc2c(c1)C(=O)N(C)[C@H]1CC[C@@H](CC(=O)Nc3cn(C)nc3C)O[C@@H]1CO2`, -1.96% (inactive).
Turning to `CNC[C@H]1OCCCC[C@H](C)Oc2ccc(NC(=O)Nc3ccc(C(F)(F)F)cc3)cc2C(=O)N([C@H](C)CO)C[C@@H]1C`, the activity change was -14.8% (inactive).
To `COc1ccc2c3c([nH]c2c1)[C@H](CO)N(CC1CC1)CC31CN(C(=O)Nc2cccc(F)c2)C1` belongs -49.9% (inactive); to `C[C@H]1CN([C@@H](C)CO)C(=O)Cc2cc(NC(=O)Nc3cccc4ccccc34)ccc2O[C@H]1CN(C)CC1CC1`, -71.1% (inactive).
To `CCS(=O)(=O)N1CC2(C1)CN(S(=O)(=O)c1ccccc1)[C@H](CO)c1c2c2ccc(OC)cc2n1C` belongs -29.8% (inactive); to `CN(C)CC#Cc1ccc([C@@H]2[C@H](CO)N3CCCCN(C(=O)NC4CCCC4)C[C@@H]23)cc1`, 2.92% (inactive); to `CCNC(=O)[C@H]1[C@H](CO)[C@H]2Cn3c(ccc(C4=CCCC4)c3=O)[C@@H]1N2S(=O)(=O)c1cn(C)cn1`, 21.7% (inactive).
To `CCCc1cn(CC[C@H]2CC[C@@H](NC(=O)C3CCOCC3)[C@@H](CO)O2)nn1` belongs -3.07% (inactive).
For the molecule `CN(C)CC(=O)N[C@@H]1CC[C@H](CC(=O)O)O[C@H]1CO`, the activity change was 14.9% (inactive).
